The source of these data is PubChem BioAssay (NCATS).

The nature of test [1]: MultiTox-Fluor Cytotoxicity Assay - LYMP1-001 - Dead Cells (AID 946). Further: potency means the concentration at half of the fitted maximal effect. In a few lines:
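Seed 2500 LYMP1-001 cells/well, incubate 5 hr at 37 C; add compound, 16 hr at 37 C; add MultiTox-Fluor reagent, 60 min RT; read dead-cell fluorescence Ex/Em=485/520. Normalize to DMSO and 15 uM tetraoctylammonium bromide.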

The nature of test [2]: Cell Viability - LYMP1-002 - Assay at 16 hr (AID 948). Further: potency means the concentration at half of the fitted maximal effect. The method in brief: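 LYMP1-002 human lymphoblastoid cells, 2500/well, were treated with compounds for 16 hr at 37 C in complete medium. Viability was read as intracellular ATP by CellTiter-Glo luminescence, and AC50 was derived from a Hill fit to concentration-response data.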
The target in test [3] is Pyruvate kinase PKM (Homo sapiens) (UniProt P14618). Description: qHTS Assay for Activators of Human Muscle Pyruvate Kinase (AID 954; active means well fitted curve in the direction sought with a large enough effect, not every such curve was filed as active). In a few lines: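 PKM2, human, >95% pure, 0.1 nM; PEP 0.5 mM (Km), ADP 0.1 mM; 50 mM imidazole pH 7.2, 50 mM KCl, 0.01% Tween 20, 0.05% BSA; 1 h RT; luciferase luminescence readout.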
Chain of Pyruvate kinase PKM (Homo sapiens) (P14618 whole entry, looked up): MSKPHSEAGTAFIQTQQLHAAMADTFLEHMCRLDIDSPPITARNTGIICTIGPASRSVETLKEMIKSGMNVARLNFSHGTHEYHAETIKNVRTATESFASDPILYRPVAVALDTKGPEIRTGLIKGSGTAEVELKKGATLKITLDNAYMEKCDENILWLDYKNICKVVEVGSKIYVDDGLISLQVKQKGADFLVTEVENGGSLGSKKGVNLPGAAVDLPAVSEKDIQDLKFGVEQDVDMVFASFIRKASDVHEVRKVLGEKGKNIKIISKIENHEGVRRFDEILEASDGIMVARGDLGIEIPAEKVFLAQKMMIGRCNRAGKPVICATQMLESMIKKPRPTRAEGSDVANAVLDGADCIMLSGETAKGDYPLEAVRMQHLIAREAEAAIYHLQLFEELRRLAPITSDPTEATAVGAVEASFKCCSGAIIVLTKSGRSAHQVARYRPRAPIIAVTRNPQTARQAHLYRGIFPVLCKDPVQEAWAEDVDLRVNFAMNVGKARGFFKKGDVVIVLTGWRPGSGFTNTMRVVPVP
The nature of test [4]: MultiTox-Fluor Cytotoxicity Assay - LYMP1-002 - Live Cells (AID 955).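 Further: cells exposed to compound for 16 hours.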 Further: potency means the concentration at half of the fitted maximal effect. The method in brief: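 After 16 h compound exposure at 37 C, live LYMP1-002 lymphoblastoid cells (2500/well) were quantified by cleavage of cell-permeant GF-AFC substrate, read at 405/510 nm after 60 min. Concentration-response fitted with Hill equation for AC50.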
Test [5] is described as follows: MultiTox-Fluor Cytotoxicity Assay - LYMP1-002 - Dead Cells (AID 960). Further: nearly all actives have a fitted effect of over 60% in size. Further: potency means the concentration at half of the fitted maximal effect. The method in brief: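 Dead-cell fluorescence (Ex/Em 485/520) after 16 h compound exposure at 37 C of LYMP1-002 lymphoblastoid cells in complete medium; AC50 by Hill equation, with data scaled between DMSO and 15 uM tetraoctylammonium bromide.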
Test [6] is described as follows: MultiTox-Fluor Cytotoxicity Assay - LYMP1-003 - Live Cells (AID 962).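 Further: cells exposed to compound for 16 hours at 37 °C.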 Further: potency means the concentration at half of the fitted maximal effect. In a few lines:
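Live-cell protease activity (GF-AFC substrate, 405/510 nm, 60 min at room temperature) after 16 h, 37 C compound exposure of human lymphoblastoid LYMP1-003 cells; concentration-response fitted to the Hill equation for AC50.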

Test [7] is described as follows: Cell Viability - LYMP1-003 - Assay at 24 hr (AID 963). Further: potency means the concentration at half of the fitted maximal effect. The method in brief: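 Concentration-response qHTS: ATP loss measured by CellTiter-Glo luminescence after 24 h compound exposure at 37 C. Cells were LYMP1-003 human lymphoblastoid, 2500 per well. AC50 derived via standard Hill equation modeling.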
Test [8] in a line: Cell Viability - LYMP1-003 - Assay at 40 hr (AID 964). Further: nearly all actives have a fitted effect of over 60% in size. Further: potency means the concentration at half of the fitted maximal effect. In a few lines: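 Viability is taken as cellular ATP, read by CellTiter-Glo luminescence after 40 h of compound exposure at 37 C. Cells: human lymphoblastoid line LYMP1-003 at 2500/well; AC50 values derived by Hill-equation fitting of concentration-response data.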
Test [9] in a line: Cell Viability - LYMP2-003 (AID 965).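 Further: cells exposed to compounds for 24 h before reading; nearly all actives have a fitted effect of over 50% in size.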 Further: potency means the concentration at half of the fitted maximal effect. In a few lines:
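Human lymphoblastoid LYMP2-003 cells, 2500/well, exposed to compounds for 24 h at 37 C in complete medium. Viability read as intracellular ATP by CellTiter-Glo luminescence; AC50 from Hill-equation fits of qHTS concentration-response data.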

The nature of test [10]: Cell Viability - LYMP2-004 (AID 966). Further: nearly all actives have a fitted effect of over 65% in size. Further: potency means the concentration at half of the fitted maximal effect. In a few lines: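 AC50 values come from Hill modelling of concentration-dependent loss of intracellular ATP, measured by CellTiter-Glo luminescence. Human LYMP2-004 lymphoblastoid cells (2500/well) were exposed to compound for 24 h at 37 C.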
The nature of test [11]: Cell Viability - LYMP2-011 (AID 969). Further: nearly all actives have a fitted effect of over 60% in size. Further: potency means the concentration at half of the fitted maximal effect. In a few lines:
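Cytotoxicity qHTS with ATP content as read-out: lymphoblastoid cells (2500/well) exposed to compound for 24 h at 37 C, then luciferase luminescence measured. Concentration-response data fitted with the standard Hill equation to give AC50.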

Test [12] in a line: Cell Viability - LYMP2-013 (AID 970). Further: nearly all actives have a fitted effect of over 55% in size. Further: potency means the concentration at half of the fitted maximal effect. In a few lines: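 qHTS cytotoxicity: ATP-dependent luminescence (CellTiter-Glo, 30 min room temperature) read after 24 h compound exposure at 37 C of 2500 LYMP2-013 lymphoblastoid cells per well. Concentration-response fitted with Hill equation to give AC50.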
Test [13] is described as follows: Cell Viability - LYMP2-017 (AID 972). Further: nearly all actives have a fitted effect of over 55% in size. Further: potency means the concentration at half of the fitted maximal effect. The method in brief: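 CellTiter-Glo luminescence (cellular ATP, 30 min RT) measured cytotoxicity after 24 hr compound treatment at 37 C. Cells were a human lymphoblastoid line, LYMP2-017, plated at 2500/well and incubated 5 hr first; concentration-response fitted with Hill equation for AC50.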
The nature of test [14]: Cell Viability - LYMP2-019 (AID 973). Further: nearly all actives have a fitted effect of over 55% in size. Further: potency means the concentration at half of the fitted maximal effect. In a few lines: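 AC50 values come from Hill-equation fits of luminescent intracellular ATP (CellTiter-Glo, 30 min, room temperature) following 24 h compound exposure at 37 C. Cells: LYMP2-019 lymphoblastoid line, 2500 per well, in complete culture medium.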
Test [15] has as its target Pyruvate kinase (Leishmania mexicana) (UniProt Q27686). Description: qHTS Validation Assay for Activators of Leishmania Mexicana Pyruvate Kinase (AID 959). The method in brief: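 An endpoint luciferase assay: 0.2 nM LmPYK E451W turns over 0.5 mM PEP with 0.1 mM ADP for 1 h at room temperature, pH 7.2, before PKLight addition. Values are normalized to DMSO-only wells.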
A general note: Quantitative high-throughput screening tests each substance at several concentrations.

Test [16] can be described thus: Cell Viability - LYMP2-005 (AID 967). Further: series mostly up to about 92 µM. In a few lines: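 Human lymphoblastoid LYMP2-005 cells, 2,500 per well in complete medium, rested 5 h at 37C then compound-treated 24 h at 37C. Intracellular ATP read by CellTiter-Glo luminescence after 30 min at room temperature; AC50 from Hill-equation fits of concentration-response data.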
Test [17] in a line: MultiTox-Fluor Cytotoxicity Assay - LYMP1-003 - Dead Cells (AID 961). Further: nearly all actives have a fitted effect of over 70% in size. The method in brief:
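LYMP1-003 lymphoblastoid, 2500 cells/well, 5 hr settle then 16 hr cpd at 37 C; MultiTox-Fluor reagent 60 min RT; Ex/Em 485/520 dead-cell signal; norm. DMSO = 0%, 15 uM tetraoctylammonium bromide = 100%; Hill AC50.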

Test [18] can be described thus: Cell Viability - LYMP2-009 (AID 968). Further: nearly all actives have a fitted effect of over 55% in size. Further: potency means the concentration at half of the fitted maximal effect.
Test [19] can be described thus: Cell Viability - LYMP2-015 (AID 971). Further: nearly all actives have a fitted effect of over 55% in size. In a few lines: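 Cytotoxicity readout: decrease in intracellular ATP (CellTiter-Glo luminescence) in 2500 LYMP2-015 lymphoblastoid cells/well after 24 h compound exposure at 37 C. Concentration-response data fitted with the standard Hill equation to give AC50.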
For test [20], the target named is Pyruvate kinase PKM (Homo sapiens) (UniProt P14618). Description: qHTS Assay for Inhibitors of Human Muscle Pyruvate Kinase (AID 958). The settings on record: purified human PKM enzyme activity. In a few lines:
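ATP production by PKM2 detected via luciferase luminescence after 1 h room-temperature reaction (0.1 nM enzyme, PEP at Km 0.5 mM, ADP 0.1 mM, pH 7.2 imidazole buffer). Inhibition scaled to no-enzyme control; activation referenced to 0.3 nM enzyme wells.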

Results filed as inconclusive are left out. Active and inactive are the calls of the source. Unless noted, the call rests on the fitted dose curve; in most records, active means well fitted curve in the direction sought with a large enough effect; inconclusive means small, poorly fitted or top-dose-only effect, or another doubt; inactive means no such curve, though single readings can be large; an effect the other way counts as inactive or inconclusive.

Chain of Pyruvate kinase (Leishmania mexicana) (Q27686 2-499 E452W): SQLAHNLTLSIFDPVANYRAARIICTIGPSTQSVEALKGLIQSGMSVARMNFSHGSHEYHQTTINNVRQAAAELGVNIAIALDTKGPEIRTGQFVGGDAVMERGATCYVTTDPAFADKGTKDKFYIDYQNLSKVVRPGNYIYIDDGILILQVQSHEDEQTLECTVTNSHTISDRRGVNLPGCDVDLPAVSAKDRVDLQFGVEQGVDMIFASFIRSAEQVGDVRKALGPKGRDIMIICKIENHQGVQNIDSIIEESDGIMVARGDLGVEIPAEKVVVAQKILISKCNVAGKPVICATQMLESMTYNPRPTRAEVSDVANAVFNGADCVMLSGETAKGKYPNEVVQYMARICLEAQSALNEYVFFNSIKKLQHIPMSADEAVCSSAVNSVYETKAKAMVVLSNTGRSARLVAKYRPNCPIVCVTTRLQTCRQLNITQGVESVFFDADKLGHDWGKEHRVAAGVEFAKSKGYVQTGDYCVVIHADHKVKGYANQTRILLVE

Take `CC1=C(/C=C/C(C)=C/C=C/C(C)=C/C(=O)Nc2ccc(O)cc2)C(C)(C)CCC1`: the Potency was 79.4 µM (active) in test [1]; 50.1 µM (active) in test [2]; 25.1 µM (active) in test [4]; 31.6 µM (active) in test [5]; 50.1 µM (active) in [6]; 50.1 µM (active) in [7]. Further, the Potency in test [8] was 39.8 µM (active); in test [9], 39.8 µM (active); in test [10] it was 39.8 µM (active); in [11], 63.1 µM (active); in test [12], 50.1 µM (active); in test [13] it was 50.1 µM (active). The Potency in test [14] was 50.1 µM (active). Also, the result in [3] was inactive.
Regarding `CC(=O)N[C@@H](CS)C(=O)O`, the molecule was called inactive in [3].
With `CC(C)NCC(O)COc1cccc2[nH]ccc12` (centres undefined), the outcome in test [3] was inactive.
With `O=c1cc(-c2ccc(O)cc2)oc2cc(O)cc(O)c12`, the Potency in test [1] was 79.4 µM (active). In addition, the molecule was classed as inactive in [3], in test [15] and in test [16]. In addition, the Potency entry in test [5], in test [6], in test [7], in [9], in test [10] and in [14] was “inactive” in each case.
Take `COc1ccccc1N1CCN(CCCNc2cc(=O)n(C)c(=O)n2C)CC1`: the molecule was classed as inactive in [3].
Same read-out and setting: for `Clc1ccc(Cn2c(CN3CCCC3)nc3ccccc32)cc1` the value was “inactive”.
Take `CCCNC(=O)NS(=O)(=O)c1ccc(Cl)cc1`: the Potency entry in test [1], in test [2], in test [4], in test [5], in test [6] and in test [7] was “inactive” each time. Further, the Potency entry in test [8], in [9], in test [10], in [18], in [11] and in test [12] was “inactive” throughout. Besides, the Potency result in test [19], in test [13] and in test [14] was “inactive” throughout. Moreover, the call in [3], in [17] and in test [16] was inactive.
Consider `O=C1NC(=O)C(c2ccccc2)(c2ccccc2)N1`, for which the Potency entry in test [1], in test [2], in test [4], in test [6], in test [7] and in test [8] was “inactive” each time. The Potency entry in [9], in test [10], in test [18], in test [11], in test [12] and in [19] was “inactive” in each case. The Potency entry in [13] and in [14] was “inactive” each time. Further, the molecule was classed as inactive in [3], in test [17] and in [16].
`COc1ccc(Cc2nccc3cc(OC)c(OC)cc23)cc1OC`: the molecule was called inactive in test [3].
Take `CC/C(=C(\c1ccccc1)c1ccc(OCCN(C)C)cc1)c1ccccc1`: the Potency is 50.1 µM (active) in [1]; 31.6 µM (active) in test [4]; 25.1 µM (active) in test [5]; 50.1 µM (active) in test [8]; 39.8 µM (active) in test [9]; 50.1 µM (active) in [18]. In addition, the Potency in test [11], in test [12], in test [13] and in test [14] was 50.1 µM (active) throughout. Besides, the molecule was classed as inactive in test [3].
On to `CC1(C)CCC2=C(O1)c1ccccc1C(=O)C2=O`, for which the result in [3] was inactive.
As to `O=c1c(-c2ccc(O)cc2)coc2cc(O)ccc12`, the Potency entry in test [1], in test [2], in test [4], in test [5], in test [6] and in [7] was “inactive” throughout. For the same molecule, the Potency result in [9], in [10], in test [18], in [11], in test [12] and in test [19] was “inactive” throughout. For the same molecule, the Potency result in test [13] and in test [14] was “inactive” each time. Besides, the molecule was called inactive in test [3], in test [17] and in [16].
As for `COc1cccc(-c2cc(=O)c3ccccc3o2)c1N`, the outcome in test [3] and in [15] was inactive. Besides, the Potency in [20] was 15.8 µM (active).
On to `CCN(CC)CCNC(=O)c1ccc(N)cc1`, for which, in test [3], the molecule was classed as inactive.
Turning to `CCN(CC)CCOC(=O)c1ccc(N)cc1`, the outcome in test [3] was inactive.
As for `C[N+](C)(C)CC(=O)O`, in test [3], the call was inactive.
Still for that read-out and setting: for `CCN1CCC[C@H]1CNC(=O)c1cc(S(N)(=O)=O)ccc1OC` the value was “inactive”.
For `O=c1c(O)c(-c2ccc(O)cc2)oc2cc(O)cc(O)c12`, the Potency entry in [1], in test [2], in test [4], in test [5], in test [6] and in test [7] was “inactive” in each case. The Potency result in test [8], in [9], in test [10], in [18], in test [11] and in test [12] was “inactive” in each case. Also, the Potency entry in [19], in [13] and in test [14] was “inactive” each time. Moreover, the call in test [17] and in [16] was inactive.
For `O=c1[nH]cnc2c1ncn2[C@H]1CC[C@@H](CO)O1`, the Potency result in test [1], in [2], in test [4], in [5], in test [6] and in test [7] was “inactive” each time. For the same molecule, the Potency result in test [8], in test [9], in [10], in [18], in [11] and in [12] was “inactive” each time. Besides, the Potency result in test [19], in [13] and in test [14] was “inactive” in each case. The molecule was classed as inactive in test [17] and in [16].
